High-throughput results from PubChem BioAssay.
The sample as a whole holds a higher share of hits than the screen did.
IMPase Li inh – membrane-permeable IMPase blocker, potentiated with lithium | AID 1457 | CHO-M1 cells, IP1 TR-FRET (IP-One), carbachol + lithium | actives 0.35% (n = 210,000) | Potency, µM (highest dose often 59.4 µM), usual class: inhibitors;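 further: IP1 builds up when IMPase is blocked and the TR-FRET signal falls; nearly all actives have a fitted effect of over 50% in size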
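Concentration–response in CHO-M1 cells, lithium-potentiated; 30 min at 37C. IP1 detected by competitive TR-FRET after 10 min lysis at RT. Hill-fitted AC50.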
IMPase cell inh – membrane-permeable compound that blocks inositol monophosphatase | inhibition (IP1 accumulation), % at 46.1 µM | 120,000 tested, under 10 active | CHO-M1 cells, IP1 accumulation, HTRF TR-FRET ratio | P97697 | AID 901; active means well fitted curve in the direction sought with a large enough effect in the signal ratio, not every such curve was filed as active; inconclusive means small, poorly fitted or top-dose-only effect, or a change in a side signal; inactive means no such curve, though single readings can be large or run the other way; the % refers to the signal ratio;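 further: cells stimulated with carbachol in lithium chloride buffer; higher means more IMPase inhibition seen as more IP1 and lower FRET ratio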
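In this qHTS, compounds (final up to 46 uM) act on CHO-M1 cells that are then activated through the M1 receptor with carbachol, in pH 7.4 buffer containing 50 mM LiCl, for 30 min. IP1 accumulation is quantified by the IP-One immunoassay.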
NPSR antag – antagonists of human neuropeptide S receptor cAMP signaling; Q6W5P4; actives 1% (n = 220,000); CHO-NPSR cells, cAMP TR-FRET, antagonist mode; Potency, µM (series often up to 38.3 µM), usual class: inhibitors; further: nearly all actives have a fitted effect of over 50% in size
Target sequence (Q6W5P4 whole entry, looked up): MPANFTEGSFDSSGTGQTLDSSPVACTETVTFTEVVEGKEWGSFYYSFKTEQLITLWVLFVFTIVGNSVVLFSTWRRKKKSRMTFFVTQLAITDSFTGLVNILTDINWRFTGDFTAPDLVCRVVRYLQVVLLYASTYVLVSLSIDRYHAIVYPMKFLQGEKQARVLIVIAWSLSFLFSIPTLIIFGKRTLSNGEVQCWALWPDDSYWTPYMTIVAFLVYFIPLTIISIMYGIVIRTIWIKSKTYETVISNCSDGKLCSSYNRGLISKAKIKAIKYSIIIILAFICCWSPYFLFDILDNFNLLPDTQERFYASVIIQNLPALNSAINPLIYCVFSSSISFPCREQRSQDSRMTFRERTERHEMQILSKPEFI
A number is an active result; 0 = inactive; ? = inconclusive; - = not tested or not shown; [ ] = dose if it differs, or a comment. Unless noted, the call rests on the fitted dose curve; in most records, active means well fitted curve in the direction sought with a large enough effect; inconclusive means small, poorly fitted or top-dose-only effect, or another doubt; inactive means no such curve, though single readings can be large; an effect the other way counts as inactive or inconclusive.

SMILES	IMPase Li inh	IMPase cell inh	NPSR antag
Cc1[nH]c2ccc(F)cc2c1CCN(Cc1ccncc1)C(=S)Nc1cccc(F)c1	0	-	0
CCc1ccc2[nH]c(=O)c(CN(Cc3ccco3)S(=O)(=O)c3ccc4c(c3)OCCO4)cc2c1	11µM	0	0
O=C(Nc1ccc2nn(-c3ccccc3)nc2c1)c1ccc2c(c1)OCCO2	0	0	0
O=C(N/N=C/c1ccc(OCc2ccc(F)cc2)cc1)c1ccccc1	0	-	0
COc1cc(SC#N)ccc1N=Cc1c(C)[nH]n(-c2ccc(C)c(C)c2)c1=O	0	-	5.01µM
CCOC(=O)c1c(-c2ccc(C)cc2)csc1NC1=NS(=O)(=O)c2ccccc21	11µM	-	?
O=C(CSc1ccc(-c2nc3ccccc3[nH]2)cn1)Nc1ccc2c(c1)OCCO2	8.9µM	0[1.84 µM]	0
Cc1ccc(N)cc1[N+](=O)[O-]	0	-	-
CC(=O)[C@H](C(=N)C#N)C(=O)Nc1ccccc1	0	-	-
CC(C)(C)c1ccc(OCc2ccc(C(=O)N/N=C/c3ccc(O)c(O)c3)cc2)cc1	0	-	12.6µM
COC(=O)CSc1nc(N)c2c3c(sc2n1)C(c1ccccc1)SC(c1ccccc1)C3 (centres undefined)	0	-	13µM
CC1CCN(S(=O)(=O)c2cccc(C(=O)NNC(=O)c3ccco3)c2)CC1	-	-	0
CCOC(=O)c1sc2nc(C)nc(SCC(=O)N(C)C3CCS(=O)(=O)C3)c2c1C (centres undefined)	10µM	-	0
CCOC(=O)c1sc2nc(C)nc(SCC(=O)NC(C)CCc3ccccc3)c2c1C (centres undefined)	10µM	-	0
COc1ccc(-c2nc3cnc(N4CCNCC4)nc3n(C3CC3)c2=O)cc1	0	-	-
CC(=O)N(C1=C(Cl)C(=O)c2ccccc2C1=O)C1CCCCC1	-	-	6.31µM
COCC(=O)N1CCC2(CC1)CCN(C(c1ccccc1)c1ccccc1)CC2	0	-	-
O=C(O)CCN1C(=O)/C(=C/c2cn(-c3ccccc3)nc2-c2cccs2)SC1=S	0	-	0
